Abeta yeast res – restores growth of yeast expressing A-beta42 peptide. actives 0.063% (n = 410,000). Potency, µM (top dose mostly 46.1 µM), most hits filed as activators. yeast expressing A-beta42, growth rescue, OD600, 48 h; response scale: 0% DMSO, 100% iron-clioquinol control; also: nearly all actives have a fitted effect of over 55% in size
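Yeast growth medium received pinned compounds, then yeast cells expressing toxic A-beta were added; plates incubated at 30 C for 48 hr. Growth read as absorbance at 600 nm, normalized to DMSO and equimolar FeCl3 plus clioquinol controls.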
aSyn rescue – inhibitors of alpha-synuclein toxicity in yeast | Potency, µM (top dose mostly 46.1 µM), usual class: activators | Yeast expressing alpha-synuclein, growth rescue, BacTiter-Glo, 24 h | actives 0.14% (n = 370,000) | AID 652106; also: nearly all actives have a fitted effect of over 65% in size
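Rescue of yeast growth: cells expressing toxic alpha-synuclein, induced in galactose at OD600 0.02, incubated with compound 24 h at 30 C. ATP luminescence quantified growth; inhibitors of toxicity appear as activators.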
TDP43 rescue – inhibitors of TDP-43 toxicity in yeast | actives 1.8% (n = 410,000) | TDP-43 expressing yeast growth rescue, BacTiter-Glo, 24 h | Potency, µM (doses to about 46.1 µM), usual class: activators | AID 652104; also: nearly all actives have a fitted effect of over 50% in size
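Luminescence from BacTiter-Glo reports growth of TDP-43-expressing yeast after 24 hr at 30 deg C with compound. Cells were raffinose-pregrown to mid-log, then seeded in galactose medium at OD600=0.02.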
FUS suppressor – rescues growth of FUS-expressing yeast | S. cerevisiae FUS-expressing, growth rescue, OD600, 24 h | Potency, µM (titrated, usually from 76.6 µM), usual class: activators | actives 0.24% (n = 390,000); also: nearly all actives have a fitted effect of over 55% in size
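Cultures pregrown in 2.5% raffinose medium are shifted to minimal medium containing 2% galactose to express toxic FUS. Compounds are tested at several concentrations. After 24hr at 30C, growth is quantified at 600 nm absorbance.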
Of the large screens only hits and unclear results are named; the others gave an inactive call; ! = not confirmed by another sample. This is a sample that favours compounds with a hit; in the whole collection about 2.1% have one here. Calls follow the shape of the dose curve; as a rule, active = well fitted curve in the direction sought with a large enough effect; inconclusive = small, poorly fitted or top-dose-only effect, or another doubt; inactive = no such curve, though single readings can be large; an effect the other way counts as inactive or inconclusive.

Cn1nc([N+](=O)[O-])nc1S(C)(=O)=O	none
Cc1ccccc1NC1=CC(=O)CC(C)(C)C1	none
O=C1CCCCCN1Sc1ccccc1	Abeta yeast res inconclusive, TDP43 rescue 16µM
O=c1c2c(C(F)(F)F)cc(C(F)(F)F)nc2[nH]n1-c1ccccc1	none
Cc1ccc2nc(NC(=O)C3=NN(c4ccccc4)C(=O)CC3)sc2c1	TDP43 rescue 16µM, FUS suppressor inconclusive
COc1ccc(-c2ccc(C(=O)Nc3ccc(OC)nc3)c3occc23)c(C)c1	TDP43 rescue 35µM, FUS suppressor inconclusive
CCOC(=O)c1cccc(Nc2nc(-c3cccnc3)nc3ccccc23)c1	TDP43 rescue 18µM
Cc1ccc(SCCNC(=O)c2ccc(C)c(S(=O)(=O)Nc3cccc(C)c3)c2)cc1	FUS suppressor 32µM
COc1ccc(OC)c(-c2nnc3n2N=C(c2ccc(OC)c(OCC4CC4)c2)CS3)c1	FUS suppressor 28µM (no result: aSyn rescue, TDP43 rescue)
O=S(=O)(Nc1cccc2cccnc12)c1cccs1	aSyn rescue 22µM (no result: Abeta yeast res, TDP43 rescue, FUS suppressor)
OC(c1ccccc1)(c1ccccc1)C1CCN(CCCNc2ccc(Cl)cc2Cl)CC1	none (no result: Abeta yeast res, aSyn rescue, TDP43 rescue)
COc1cccc(-c2cc3nc(-c4ccccc4)cc(N4CCN(C(=O)c5ccoc5)CC4)n3n2)c1	TDP43 rescue 16µM, FUS suppressor inconclusive
O=C(O)c1[nH]c2ccc([N+](=O)[O-])cc2c1-c1ccccc1	Abeta yeast res inconclusive
O=C(N/N=C/c1ccc(Cl)cc1)Nc1ccccc1	TDP43 rescue 2.8µM
CSc1ccc(Cn2c(C)c(C(=O)NCc3ccc(Cl)c(Cl)c3)sc2=O)cc1	Abeta yeast res inconclusive, FUS suppressor inconclusive
CC(O)(c1ccccc1)c1nc(-c2ccccc2)cs1 (stereo not drawn)	Abeta yeast res inconclusive, TDP43 rescue 14µM
CCOC(=O)c1cc(-c2ccc(F)cc2)n(CCC(=O)NC2CCC(C)CC2)c1C (stereo not drawn)	FUS suppressor inconclusive (no result: aSyn rescue)
CC1Cc2ccccc2N1c1ncnc(N)c1[N+](=O)[O-] (stereo not drawn)	TDP43 rescue 11µM
O=C(c1cc(-c2cccs2)on1)N1CCN(c2ccc(F)cc2)CC1	none
Cc1cccc(Nc2nc(-c3ccccc3)nc3ccccc23)c1	TDP43 rescue 25µM (no result: aSyn rescue)
O=C(CCl)Nc1cccc(-c2cnc3ccccc3n2)c1	TDP43 rescue 13µM
Cc1ccccc1CN1CCCCC(NC(=O)c2ccccc2F)C1=O (stereo not drawn)	none (no result: Abeta yeast res, aSyn rescue, TDP43 rescue)
COc1ccc(-c2csc3ncnc(N4CCN(c5ccccc5)CC4)c23)cc1	TDP43 rescue 11.2µM
COc1ccccc1N1CCN(C(=O)COc2cc(C)cc3oc(=O)cc(C)c23)CC1	none
Cc1ccc(CN=c2c([N+](=O)[O-])nn(-c3ccc(Cl)cc3)n2O)cc1	Abeta yeast res inconclusive, TDP43 rescue 11µM
COc1ccc(-c2csc3ncnc(N4CCN(c5ccccc5O)CC4)c23)cc1	aSyn rescue inconclusive, TDP43 rescue 17.8µM
O=[N+]([O-])c1nn(-c2cccc(Cl)c2)n(O)c1=NCc1cccnc1	TDP43 rescue 11µM (no result: FUS suppressor)
OC(c1ccc(F)c(F)c1)c1nc(-c2cnc3ccccc3c2)cs1 (stereo not drawn)	TDP43 rescue 22µM
CN(CC(=O)Nc1ccc(Cl)cc1)C(=O)c1sccc1-c1ccccc1	Abeta yeast res inconclusive, TDP43 rescue 22µM
CCOC(=O)C1CCCN(S(=O)(=O)c2cc(-c3onc(C)c3C)ccc2OC)C1 (stereo not drawn)	TDP43 rescue inconclusive (no result: aSyn rescue)
OC(c1cccc(Cl)c1)c1nc(/C=C/c2ccccc2)cs1 (stereo not drawn)	TDP43 rescue 8.9µM
COc1cccc(-c2nc(CCl)cs2)c1	TDP43 rescue 11µM
Clc1nc(Cl)nc(NCCC2=CCCCC2)n1	TDP43 rescue 10µM
COc1ccc(-c2nc(CNS(=O)(=O)c3ccc(C)cc3)cs2)cc1	none (no result: aSyn rescue)
COc1ccc(NC(=O)Cn2c(SCc3ccc(C)cc3)nc3cccnc32)c(OC)c1	none (no result: aSyn rescue)
Cc1ccc(S(=O)(=O)CC(=O)Nc2sc3c(c2C#N)CCCC3)cc1	none (no result: aSyn rescue)
O=C(Nc1ccc(F)cc1)Nc1c(-c2ccc(F)cc2)nc2ncccn12	none (no result: Abeta yeast res, aSyn rescue, TDP43 rescue)
Cc1ccc(C23CC4CC(CC(CC(=O)NC(C)(C)CO)(C4)C2)C3)cc1	TDP43 rescue 35µM
Cc1ccc(CSc2nnc(-c3cccnc3)o2)cc1	TDP43 rescue 12.6µM
Cc1ccc(CCNS(=O)(=O)c2cc(-c3cc(C)no3)ccc2C)cc1	TDP43 rescue 22µM (no result: aSyn rescue)
O=C(NCc1ccc(F)c(F)c1)C1C2C=CC3(CN(Cc4ccccc4)C(=O)C13)O2 (stereo not drawn)	none (no result: Abeta yeast res, aSyn rescue, TDP43 rescue)
CN1C2=NC(c3ccccc3)CC(=O)N2/C(=C\c2ccccc2)C1c1ccccc1C(F)(F)F (stereo not drawn)	none (no result: Abeta yeast res, aSyn rescue, TDP43 rescue)
Cn1cc(-c2coc3c(C(=O)Nc4ccccc4)cccc23)cn1	aSyn rescue inconclusive
COc1cc(N(C)C)c(OC)cc1/C=C1\Cc2ccccc2C1=O	none (no result: Abeta yeast res, TDP43 rescue, FUS suppressor)
COc1ccccc1Cc1c(-c2ccc(C)cc2)nc2ccc(Br)cn12	none
CCCc1ccc(NC(=O)C2CCCN(c3cnccn3)C2)cc1 (stereo not drawn)	aSyn rescue inconclusive, TDP43 rescue 32µM
CC1(C)CC(=O)c2c(O)cc(OCC(=O)NCCc3ccc(S(N)(=O)=O)cc3)cc2O1	none
COC(=O)c1cc(-c2c(C)oc3cc(OC)ccc3c2=O)c(C)o1	none
CC[n+]1c(/C=C/C=C/N(C(C)=O)c2ccccc2)sc2ccccc21	FUS suppressor 18µM
C=CCn1c(SCc2ccc(C#N)cc2)nnc1-c1cccc(Cl)c1	TDP43 rescue 14µM
CCCCOc1ccc(C(=O)NCCS(=O)(=O)N2CCN(c3ccccc3OC)CC2)cc1	Abeta yeast res inconclusive, TDP43 rescue 13µM, FUS suppressor inconclusive (no result: aSyn rescue)
Cc1nc2c(C(=O)NCCc3ccc(Cl)cc3)cnn2c(C)c1Cc1ccc(F)cc1	TDP43 rescue 20µM, FUS suppressor 32µM (no result: aSyn rescue)
Cc1[nH]c2ccccc2c1/C=N/Nc1ccc([N+](=O)[O-])cc1	TDP43 rescue 2.8µM
CC(C)CSc1ncccc1-c1nc2ccccc2[nH]1	none (no result: Abeta yeast res, aSyn rescue, TDP43 rescue)
Cc1cccc(-n2c(C)cc(C(=O)C(=O)Nc3nncs3)c2C)c1	TDP43 rescue inconclusive (no result: aSyn rescue)
O=[N+]([O-])c1ccc(CNc2ccc(Cl)cc2)s1	Abeta yeast res inconclusive, TDP43 rescue inconclusive
C=CCN=c1scc(-c2ccccc2)n1/N=C/c1ccccn1	Abeta yeast res inconclusive, TDP43 rescue 22µM!
O=C(NCCC1=CCCCC1)C1CCN(C(=O)N2CCOc3ccc(Cl)cc32)CC1	Abeta yeast res inconclusive, TDP43 rescue 28µM (no result: aSyn rescue)
COc1cccc(NC(=O)C2CCCN(S(=O)(=O)c3ccc4[nH]c(=O)ccc4c3)C2)c1 (stereo not drawn)	none (no result: aSyn rescue)

Bioassay records deposited in PubChem by National Center for Advancing Translational Sciences (NCATS).
